Screening data from PubChem.
Rows were chosen to be rich in hits. Some 4.1% of all compounds tested hit in one or more screens of this group.
ssDAF-12 act: activators of S. stercoralis DAF-12 nuclear receptor | AID 652126 | activation, % at 6.8 µM | HEK293 ssDAF-12/GRIP1 lit1-tk-luc reporter, luminescence; % of 3 µM dafachronic acid response | hit rate 1% among 370,000;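 active = activation above the mean over all tested compounds plus 3 SD, cut at about 0.9% in these data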;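 also: 0% = DMSO-only wells and 100% = 3 µM delta7-dafachronic acid wells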
DAX1 inh-1: blocks DAX1 repression of SF-1 activated StAR promoter | HEK293T StAR-luciferase reporter, SF-1/DAX-1 repression relief | inhibition, % at 6.8 µM | hit rate 1.1% among 370,000 | AID 652010;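 active = inhibition above the mean over all tested compounds plus 3 SD, cut at about 3.6% in these data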;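 also: 0% = DAX-1 cells with DMSO and 100% = cells lacking DAX-1 with DMSO; higher inhibition means more luminescence from relief of DAX-1 repression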
hcDAF12 agonist: activates DAF-12 receptor from parasite H. contortus; activation, % at 6.8 µM; AID 652067; HEK293 hcDAF-12 lit1-tk-luc reporter, luminescence; 0% DMSO, 100% Δ7-dafachronic acid; hit rate 1.4% among 370,000;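 active = activation above the mean of all tested compounds plus 3 SD, cut at about 5.5% in these data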;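 also: 100% = response to 3 µM Δ7-dafachronic acid high control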
hgDAF12 agonist: agonists of H. glycines DAF-12 nuclear receptor; HEK293 GAL4-hgDAF12 UAS-luciferase reporter, agonist luminescence; normalized to butyrate control; activation, % at 6.8 µM; hit rate 1.8% among 370,000; AID 687014;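 active = activation above a cutoff set at the mean of all screened compounds plus 3 SD, cut at about 10% in these data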;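 also: 0% = DMSO wells and 100% = sodium butyrate wells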
DAX1 inh-2: inhibits human nuclear receptor DAX1 | HEK293 Gal4-DAX1 luciferase reporter, luminescence | inhibition, % at 6.75 µM | hit rate 0.99% among 340,000;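 active = inhibition above the mean over all tested compounds plus 3 SD, cut at about 4.2% in these data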;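 also: 0% = DAX1-transfected cells with DMSO and 100% = empty-vector control cells with DMSO; inhibition shows as a rise in luminescence from relieved DAX1 repression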
Target sequence (P51843 207-470 limits assumed): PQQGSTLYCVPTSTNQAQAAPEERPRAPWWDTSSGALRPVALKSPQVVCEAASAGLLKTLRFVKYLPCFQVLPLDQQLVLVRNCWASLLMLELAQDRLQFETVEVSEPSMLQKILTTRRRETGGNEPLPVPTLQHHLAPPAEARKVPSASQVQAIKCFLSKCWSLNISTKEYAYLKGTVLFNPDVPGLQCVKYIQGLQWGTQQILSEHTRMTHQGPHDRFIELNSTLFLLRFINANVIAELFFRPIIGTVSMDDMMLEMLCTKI
LXR ag: counter-screen for hcDAF-12 agonists: agonists of human LXR-beta; shares compounds with hcDAF12 agonist; HEK293 Gal4-LXR tk-luc reporter, luminescence, 24 h; normalized: DMSO 0%, positive control 100%; activation, % at 6.8 µM; 3,400 tested, under 10 active; AID 743027;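 active = mean percent activation of the reporter above a cutoff set as the average over tested compounds plus their standard deviation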
hcDAF12 ag: confirmation of H. contortus DAF-12 agonists; shares compounds with hcDAF12 agonist; HEK293 hcDAF-12 lit1-tk-luc reporter, luminescence; % of Δ7-dafachronic acid response; activation, % at 6.8 µM; hit rate 61% among 3,400; AID 743032;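 active = mean activation across triplicate tests above the threshold derived from the earlier primary screen, cut at about 5.5% in these data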;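 also: 0% = DMSO only wells and 100% = 3 µM Δ7-dafachronic acid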
Numbers without * were called inactive; . = no result shown.

SMILES	ssDAF-12 act	DAX1 inh-1	hcDAF12 agonist	hgDAF12 agonist	DAX1 inh-2	LXR ag	hcDAF12 ag
C/C(C/C(C)=C1/SC(=S)NC1=O)=C1\SC(=S)NC1=O	0.4	0.3	6.8*	2.6	0.0	-0.4	1.1
CCOC(=O)COn1c(=O)c(-c2cc3ccccc3o2)[n+]([O-])c2ccccc21	1.0*	2.5	9.3*	8.6	1.3	1.5	14.4*
Fc1cccc(Cl)c1/C=C/c1cnc2ccccc2n1	2.0*	3.0	20.4*	15.9*	1.8	1.7	21.9*
COC(=O)[C@]12C[C@H](CC(=O)NCc3ccc(C)o3)C(=O)N(Cc3ccco3)C1=C[C@H](C1CCCC1)O[C@@H]2C	-0.7	-0.8	-2.2	-4.6	.	.	.
CC(C)[C@H](NC(=O)N1c2ccccc2NC(=O)[C@@H]1C(C)C)C(=O)N[C@@H](Cc1ccccc1)C(=O)O	-0.3	0.1	-0.6	1.5	1.1	.	.
CC(C)NC(=O)c1ccc2c3n(nc2c1)-c1ccccc1CO3	0.2	3.0	6.9*	9.4	-4.5	1.6	8.1*
Cc1cccc(/C=C2\CCC(=C3SCCCS3)C2=O)c1	-0.6	2.5	7.5*	8.8	-3.7	1.0	7.6*
COC(=O)[C@]12C[C@H](CC(=O)N3CCOCC3)C(=O)N(Cc3ccc(Cl)cc3Cl)C1=C[C@H](C1CCCC1)O[C@@H]2C	-0.9	-0.4	3.7	4.1	.	.	.
N=c1scc(-c2ccccc2)n1/N=C/c1ccco1	1.4*	2.0	6.8*	11.1*	-0.2	0.6	4.4
CCOc1ccccc1NC(=O)CSc1nc2ccccc2nc1N1CCCC1	1.5*	-0.5	8.0*	3.1	0.1	-0.2	2.9
O=C(O)c1ccc(-c2noc(-c3ccccc3Cl)n2)cc1	0.6	2.6	8.2*	9.0	-2.0	1.4	9.9*
COC(=O)Cc1nnn2c1[C@@H](C)[C@@H](c1ccccc1Br)OC[C@H](C)C2	-1.2	-0.1	-1.2	0.1	.	.	.
COC(=O)C1=C(C)N(C)C(=NCc2ccccc2)NC1c1ccccc1C(F)(F)F (stereo not given)	-1.1	1.1	-1.0	-1.8	.	.	.
N#CC1=C(N)Oc2c(ccc3ccccc23)C1c1ccsc1 (stereo not given)	0.9*	-0.9	7.1*	11.8*	-2.9	-0.1	3.9
CN1CCCCC(NC(=O)C23CC4CC(CC(C4)C2)C3)C1=O (stereo not given)	-1.2	0.3	0.1	-0.2	.	.	.
O=C(NCCN1CCc2ccccc2C1)C1CCN(S(=O)(=O)N2CCC3(CC2)OCCO3)CC1	0.6	-0.5	7.5*	1.4	-1.6	-0.1	0.8
CCCCN1CN2CCc3ccccc3C2CS1(=O)=O (stereo not given)	-0.8	0.5	-4.8	-0.4	.	.	.
NC(=O)[C@@H]1[C@@H]2C(=O)N(c3ccc(F)cc3)C(=O)[C@@H]2[C@H]2C=Cc3ccccc3N21	0.1	-0.2	7.5*	1.2	.	-0.1	4.9
O=C(CCc1nnc(Cc2c[nH]c3ccccc23)o1)NCCC1CCCCO1 (stereo not given)	0.4	0.1	6.8*	5.8	1.1	-0.2	1.8
COc1cc(OC)c(NC(=O)C(Sc2nc(C)cc(C)c2C#N)c2ccccc2)cc1Cl (stereo not given)	-0.9	1.1	0.6	-0.2	.	.	.
Cc1ccc(CN2CCCCC(NC(=O)c3ccc4ccccc4c3)C2=O)cc1 (stereo not given)	-0.9	-0.5	-0.6	4.8	.	.	.
Oc1c(C=Nc2ccccc2Cl)[nH]c2ccccc12	1.1*	2.3	14.8*	13.6*	1.6	0.5	8.9*
N#C/C(=C\c1ccc(-c2ccc(C(=O)O)cc2)o1)C(=O)Nc1ccc(F)cc1	0.3	1.1	6.9*	9.3	-0.7	0.1	5.4
CCn1ncc(/C=N/NC(=O)c2cc(Cl)ccc2OC)c1C	-0.7	-0.2	8.3*	0.3	0.0	-0.2	0.9
Cc1ccc(NC(=O)[C@@H]2CCCN2S(=O)(=O)c2cccc3cccnc23)c(C)c1	-1.2	.	-3.3	-3.0	.	.	.
SMILES	ssDAF-12 act	DAX1 inh-1	hcDAF12 agonist	hgDAF12 agonist	DAX1 inh-2	LXR ag	hcDAF12 ag
Cc1ccc2nc(-c3ccc(C#N)cc3)c(Cc3ccccn3)n2c1	0.3	2.8	0.7	6.4	.	.	.
COc1ccc(C2C(C(=O)Nc3cc(Cl)ccc3F)CCC(=O)N2c2ccc(OC)cc2)cc1 (stereo not given)	-1.7	-0.7	-1.6	-2.6	.	.	.
Cc1ccc(NC(=O)COc2ccccc2C(=O)Nc2ccccc2)cc1Cl	-1.2	0.0	1.2	-2.3	-1.3	.	.
O=C(NNc1nc2ccccc2s1)c1ccc(F)cc1	2.1*	0.3	9.6*	3.3	-0.1	-0.1	0.7
COc1ccc2nc(NC3=NCCC3)sc2c1	-1.0	1.7	-0.3	5.6	2.7	.	.
COc1ccccc1C(=O)Nc1cc(Cl)ccc1O	0.3	0.2	9.8*	2.8	-0.1	0.0	5.8*
Cc1ccc(C(=O)NC2CCCCCCC2)c(Cl)c1	0.3	1.7	6.9*	6.2	-2.9	1.3	8.8*
Cc1nn(-c2ccc(Cl)cc2)c(=O)c2ccccc12	1.1*	2.7	7.2*	9.4	1.7	0.6	9.9*
O=C(Cc1ccccc1[N+](=O)[O-])NCc1ccc2c(c1)OCO2	2.2*	1.9	8.8*	12.0*	1.3	0.6	8.6*
CN=c1scc(-c2ccccc2F)n1/N=C/c1ccc(O)c(O)c1O	0.6	3.1	7.2*	6.0	-2.3	1.3	16.3*
O=C(Nc1cc(-c2nc3ccccc3s2)ccc1Cl)c1ccc2c(c1)OCO2	1.6*	1.6	9.9*	11.0*	3.0	0.2	6.3*
O=C(CCc1ccccc1)N[C@H]1[C@@H](OC(=O)c2ccc([N+](=O)[O-])cc2)CCC[C@]12C(=O)N(Cc1ccccc1)c1ccccc12	-1.2	0.6	-0.8	2.2	.	.	.
C=CCNC(=S)Nc1c(C(=O)OC)[nH]c2cc(OC)ccc12	0.6	0.8	9.7*	7.3	1.1	0.5	7.5*
COC(=O)[C@]12C[C@H](CC(=O)N3CCCCC3)C(=O)N(Cc3ccco3)C1=C[C@H](C1CCCC1)O[C@@H]2C	-1.1	-0.5	-0.1	3.1	.	.	.
CCN(CCO)C(=O)CC1C(=O)NCCN1Cc1c(F)cccc1Cl (stereo not given)	-0.2	0.3	10.6*	-4.3	2.1	-0.3	0.5
CC(c1cc(F)ccc1O)c1c[nH]c2ccccc12 (stereo not given)	-0.3	-0.4	6.7*	2.5	.	-0.1	5.5
CC(=O)Nc1cc2c3ccccc3ccc2c2ccccc12	-1.0	-1.3	0.3	3.4	0.9	.	.
COc1ccc(NC(=S)Nc2cccc(C)n2)cc1	-1.3	0.3	-1.7	0.9	.	.	.
COC(=O)c1ccc(OCC(=O)c2ccccc2)cc1	1.3*	2.4	9.0*	11.3*	2.6	1.0	4.8
CC(=O)Nc1cccc2ccc(O)cc12	-0.6	1.7	6.7*	-0.8	-0.7	-0.2	3.0
